# Data reported in the supplement of paper PMC8047044.
# Where “and” joins values, the source holds several entries; their conditions need not be identical. Equal values may be shown once. Where a name gives a salt, the structure may show the parent alone.
# What was measured:
# [1] = system: Neuro-2a; assay: neurite formation score, plate-normalized to DMSO control mean 5.04 (score (0-8 scale)); higher = more or longer neurites; details: 1 µM
# Description: (§1)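 Neuro-2a mouse neuroblastoma cells in PLL-coated 96-well plates were pre-treated for 1 h in DMEM(+) with each kinase inhibitor at 1 µM, then switched to serum-free DMEM(-) with inhibitor to induce neurite outgrowth and fixed about 2-3 h later. Three blinded observers scored neurite formation from 0 (no neurites) to 8 (long neurites on almost all cells).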
# [2] = system: Neuro-2a; assay: as above; details: 0.1 µM
# Description: as §1, with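 “at 0.1” for “at 1”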
Compound,neurite formation score [1],neurite formation score [2]
CNC(=O)c1ccccc1Nc1cc(Nc2ccc(N3CCOCC3)cc2OC)ncc1C(F)(F)F,5.02,5.58
CCN1CCN(Cc2ccc(NC(=O)Nc3ccc(Oc4cc(NC)ncn4)cc3)cc2C(F)(F)F)CC1,4.57,2.04
Oc1cc(O)cc(/C=C/c2ccc(O)c(O)c2)c1 [Piceatannol],4.88,4.75
COc1ccc2c(OCc3nnc4ccc(-c5ccccc5)nn34)ccnc2c1,4.54,5.75
Cc1[nH]c2ccccc2c1C1=C(NCCc2ccc(F)cc2)C(=O)N(C)C1=O,4.54,2.42
Cc1ccc2nc(NCCN)c3ncc(C)n3c2c1,4.47 and 4.14,4.09 and 3.42
NC(=O)c1ccc(N(C(N)=O)c2c(F)cccc2F)nc1-c1ccc(F)cc1F,4.63,4.58
O=C(c1ccc(F)c(F)c1Nc1ccc(I)cc1F)N1CC(O)([C@@H]2CCCCN2)C1 [Cobimetinib],3.24,4.71
CN(C)c1ccc(-c2nc3ncc(Cl)c(N4CCN(CC(=O)Nc5nccs5)CC4)c3[nH]2)cc1,3.8,4.09
CCc1cccc(CC)c1NC(=O)N1Cc2[nH]nc(NC(=O)c3ccc(N4CCN(C)CC4)cc3)c2C1,4.8,5.09
CC[C@@H]1C(=O)N(C)c2cnc(Nc3ccc(C(=O)N[C@H]4CC[C@H](N5CCN(CC6CC6)CC5)CC4)cc3OC)nc2N1C(C)C [BI6727 (Volasertib)],5.29,4.25
Cc1ccccc1CN1C2=NCCN2C(=O)C2=C1CCN(Cc1ccccc1)C2,4.63,4.25
CNC(=O)c1cc(Oc2ccc(NC(=O)Nc3ccc(Cl)c(C(F)(F)F)c3)c(F)c2)ccn1 [Regorafenib hydrochloride],3.69,4.92
C=CC(=O)Nc1cc(Nc2nccc(-c3cn(C)c4ccccc34)n2)c(OC)cc1N(C)CCN(C)C,5.14,3.76
COc1ncc(-c2ccc3nccc(-c4ccnnc4)c3c2)cc1NS(=O)(=O)c1ccc(F)cc1F,2.63,4.92
C[C@H]1[C@H](C)CC[C@]2(C(=O)O)CC[C@]3(C)C(=CC[C@@H]4[C@@]5(C)C[C@@H](O)[C@H](O)[C@@](C)(CO)[C@@H]5CC[C@]43C)[C@H]12 [Asiatic acid],4.21,5.08
Cn1cc(-c2[nH]c3cc(NC(=O)[C@H](N)C4CCCCC4)cc4c3c2C=NNC4=O)cn1,3.63,4.25
O=C(Nc1c[nH]nc1-c1nc2ccc(CN3CCOCC3)cc2[nH]1)NC1CC1,4.02,5.92
CC(C)(C)Cn1c(N)nc2ccc(-c3[nH]c(C(C)(C)C)nc3-c3ccc(F)cc3)nc21,4.57,5.54
N#Cc1c(O)c2c(-c3ccc(-c4ccccc4O)cc3)csc2[nH]c1=O,5.69,5.58
FC(F)(F)c1ccc(CNc2ccc(Cc3c[nH]c4ncc(Cl)cc34)cn2)cn1 [Pexidartinib (PLX3397)],4.54,5.42
Oc1ccc(-c2nc(-c3ccc(F)cc3)c(-c3ccncc3)[nH]2)cc1,4.57,4.71

Compound,neurite formation score [1],neurite formation score [2]
N[C@@H]1CCCN(c2c(/C=C3\SC(=O)NC3=O)cccc2-c2ccccc2)C1,5.36,5.25
Cn1c(=O)n(-c2ccc(C(C)(C)C#N)cc2)c2c3cc(-c4cnc5ccccc5c4)ccc3ncc21,2.9,5.21
CN(c1ccccc1CNc1nc(Nc2ccc3c(c2)CC(=O)N3)ncc1C(F)(F)F)S(C)(=O)=O,4.29,3.58
Cc1ccc(C(=O)Nc2ccc(CN3CCN(C)CC3)c(C(F)(F)F)c2)cc1C#Cc1cnc2cccnn12,1.24,3.88
CC(C)c1cnn2c(NCc3ccccc3)cc(NCCCCCCN)nc12,,4.88
O=c1ncn2nc(Sc3ccc(F)cc3F)ccc2c1-c1c(Cl)cccc1Cl,,4.92
O=S(=O)(c1cccc2cnccc12)N1CCCNCC1 [Fasudil (HA-1077) HCl],4.24,5.21
CCN(CCCOc1ccc2c(Nc3cc(CC(=O)Nc4cccc(F)c4)[nH]n3)ncnc2c1)CCOP(=O)(O)O,4.91,4.71
Clc1ccc(Nc2nnc(Cc3ccncc3)c3ccccc23)cc1 [Vatalanib (PTK787) 2HCl],,3.71
CCCCCCCCCCCCCCCCCCOP(=O)([O-])OC1CC[N+](C)(C)CC1 [Perifosine],,4.88
COc1cc2ncnc(Nc3cccc(Cl)c3)c2cc1OC,3.57,5.54
O=c1cc(N2CCOCC2)oc2c1ccc1ccccc12,4.8,4.42
Cn1cnc(-c2cc3nccc(Oc4ccc(NC(=S)NC(=O)Cc5ccccc5)cc4F)c3s2)c1,,4.92
Cc1ccc(NC(=O)c2cccc(N(C)C)c2)cc1NC(=O)c1ccc(O)cc1,5.63,4.58
O=C(NCc1ccccc1)c1csc(Nc2ccncn2)n1 [Thiazovivin],4.57,4.88
CO[C@H]1C[C@@H]2CC[C@@H](C)[C@@](O)(O2)C(=O)C(=O)N2CCCC[C@H]2C(=O)O[C@H]([C@H](C)C[C@@H]2CC[C@@H](OCCO)[C@H](OC)C2)CC(=O)[C@H](C)/C=C(\C)[C@@H](O)[C@@H](OC)C(=O)[C@H](C)C[C@H](C)/C=C/C=C/C=C/1C [Everolimus (RAD001)],4.57,5.54
O=C(Nc1ccc(-c2ccnc(Nc3ccc(N4CCOCC4)cc3)n2)cc1)C1CCCN1 (configuration not stated),4.02,4.92
CCOc1cc(C(=O)N2CCC(N3CCN(C)CC3)CC2)ccc1Nc1ncc2c(n1)N(C1CCCC1)c1ccccc1C(=O)N2C,4.02,4.25
C=CC(=O)Nc1ccc2ncnc(Nc3cccc(Br)c3)c2c1,,3.71
CCOc1cc2ncc(C#N)c(Nc3ccc(F)c(Cl)c3)c2cc1NC(=O)/C=C/CN(C)C [Pelitinib (EKB-569)],3.91,4.38
CC(=O)Nc1cccc(-n2c(=O)n(C3CC3)c(=O)c3c(Nc4ccc(I)cc4F)n(C)c(=O)c(C)c32)c1,3.57,4.38
O=C1NC(=O)[C@@H](c2cn3c4c(cccc24)CCC3)[C@@H]1c1c[nH]c2ccccc12 [Tivantinib (ARQ 197)],0.236,0.876

Compound,neurite formation score [1],neurite formation score [2]
CN1CCN(C2CCN(C(=O)Nc3cc(Oc4ccc(NC(=O)C5(C(=O)Nc6ccc(F)cc6)CC5)c(F)c4)ccn3)CC2)CC1 [Golvatinib (E7050)],4.14,3.76
CN(C)S(=O)(=O)c1ccc2c(c1)/C(=C/c1cc3c([nH]1)CCCC3)C(=O)N2,4.54,4.75
O=C(O)CCC(=O)Nc1ccc(Br)cn1 [Bikinin],4.54,1.42
CN1CCN(c2ccc3nc(-c4c(N)c5c(F)cccc5[nH]c4=O)[nH]c3c2)CC1 [Dovitinib Dilactic acid],,4.92
O=c1cc(N2CCOCC2)oc2c(-c3ccccc3)cccc12,5.24,4.21
O=C(NOC[C@H](O)CO)c1ccc(F)c(F)c1Nc1ccc(I)cc1F,4.91,4.71
FC(F)c1nc2ccccc2n1-c1nc(N2CCOCC2)nc(N2CCOCC2)n1,4.24,4.21
Nc1nccc(-c2c(-c3ccc(F)cc3)ncn2C2CCCCC2)n1,5.02,5.58
COc1ccc2c(c1)c(C1=C(c3c[nH]c4ccccc34)C(=O)NC1=O)cn2CCCN(C)C,5.24,5.54
CN(C)Cc1cccc(N=C(c2ccccc2)c2c(O)[nH]c3cc(C(=O)N(C)C)ccc23)c1,4.9,5.54
C=CCc1ccc(O)c(-c2ccc(O)c(CC=C)c2)c1 [Honokiol],4.47,2.76
c1nc2c(NC3CCCCC3)nc(Nc3ccc(N4CCOCC4)cc3)nc2[nH]1 [Reversine],5.02,4.92
Cc1c(NC(=O)c2ccc(C(C)(C)C)cc2)cccc1-c1cn(C)c(=O)c(Nc2ccc(C(=O)N3CCOCC3)cc2)n1,5.57,5.04
N#CC(=C(/N)Sc1ccccc1N)/C(C#N)=C(\N)Sc1ccccc1N,4.57,5.71
CCS(=O)(=O)c1cccc(-c2cc(C(=O)NC3CCN(C)CC3)c(C)c3[nH]c4ncc(C)cc4c23)c1,2.69,4.58
CN1CCC(CNc2ccc3ncc(-c4cccc(OC(F)(F)F)c4)n3n2)CC1 [SGI-1776 free base],5.69,5.25
CC(C)(C)n1nc(Cc2cccc3ccccc23)c2c(N)ncnc21,4.63,4.58
COc1cc2ncnc(Nc3ccc(F)c(Cl)c3)c2cc1OCCCN1CCOCC1 [Gefitinib (ZD1839)],4.24,4.88
COc1ccc(-c2ccc3ncc4c(c3c2)n(-c2ccc(N3CCNCC3)c(C(F)(F)F)c2)c(=O)n4C)cn1,,4.92
O=S(=O)(c1cccc2c(O)nccc12)N1CCCNCC1 [Hydroxyfasudil hydrochloride],3.8,2.09
CC(=O)Nc1cccc(-n2c(=O)n(C3CC3)c(=O)c3c(Nc4ccc(I)cc4F)n(C)c(=O)c(C)c32)c1 [Trametinib DMSO solvate],5.02,4.92
